Laboratory results as given in paper PMC13494018.
Unmarked numbers belong to inactive results. No rule for the calls is given here.

Molecular target: CD276, Q5ZPR3
Sequence (Q5ZPR3 whole entry): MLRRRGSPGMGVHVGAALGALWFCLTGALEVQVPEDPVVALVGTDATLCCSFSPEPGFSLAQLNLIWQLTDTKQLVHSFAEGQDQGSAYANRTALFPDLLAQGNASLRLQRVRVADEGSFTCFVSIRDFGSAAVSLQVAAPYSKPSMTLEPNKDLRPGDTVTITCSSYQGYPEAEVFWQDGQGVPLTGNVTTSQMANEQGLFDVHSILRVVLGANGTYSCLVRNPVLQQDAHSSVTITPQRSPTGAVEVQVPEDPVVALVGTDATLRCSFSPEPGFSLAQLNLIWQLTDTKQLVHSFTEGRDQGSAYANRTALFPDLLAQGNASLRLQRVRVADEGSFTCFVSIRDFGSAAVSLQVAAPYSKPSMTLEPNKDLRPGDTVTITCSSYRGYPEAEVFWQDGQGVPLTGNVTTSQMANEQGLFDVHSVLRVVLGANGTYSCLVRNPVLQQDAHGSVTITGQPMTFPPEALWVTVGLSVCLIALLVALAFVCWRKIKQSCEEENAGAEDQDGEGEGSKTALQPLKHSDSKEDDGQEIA

B1: d1r8_design_ppi_838_dldesign_0_cycle1_af2pred (protein)
chain: NAGELLGKALELLEEASRLAKEDYEKAKEAAEKAIEYAEKAAAADPAHAPALVAVKSAARNIIEQAKKNEAARKAA
Question: B1 was tested. Which “binding in a display sort” value did it give?
Answer: Its value is “not found”.

B2: d1r11_design_ppi_322_dldesign_0_cycle0_af2pred (protein)
chain: DTAEKAREVAKKAVEVAKEAAEKDPRAQAVYETAKIVAEGVEALVAAGQTELALRQAETQLKIAEKVLKEVLA
Question: B2 was tested. Which “binding in a display sort” value did it give?
Answer: Its value is “not found”.

B3: d1r8_design_ppi_679_dldesign_0_cycle0_af2pred (protein)
chain: AEAQKLLEKAKKLAEEAKKIAKESGDEEAKRIAEGAKKMAELAKAALAAGDSAAAMQAYLAGVKTLYEAAKEEAKRKA
Question: With B3 as the binder, how does the “binding in a display sort” value read?
Answer: The value was “not found”.

B4: d1r8_design_ppi_790_dldesign_0_cycle0_af2pred (protein)
chain: AAAAAQAATATAIRSRGTNRMLTRILALPASASEAELRAIVEEEAERARAEMLAAGVSPELAEAAVEHILRIGEQAIAAR
Question: How did the “binding in a display sort” value turn out when B4 was run?
Answer: The value was “not found”.

B5: d1r8_design_ppi_647_dldesign_0_cycle0_af2pred (protein)
chain: KEELVKQAESLEKFAKLAAEGASPEAKPLFEKAAEKFRKAAEAAKENPEEGEKLMAEGRKLLAEGMRLEIQLR
Question: B5 was tested. Which “binding in a display sort” value did it give?
Answer: The value was “not found”.

B6: d1r11_design_ppi_238_dldesign_0_cycle0_af2pred (protein)
chain: AAAAAAAAAAAALAEAAARAAAATDVTTKVGAALTAQNPSVKPITDAAVEKMKQAAAVVADPAKAAAYQKEAGDLLTQALRQVAAARR
Question: For B6, which “binding in a display sort” value is on record?
Answer: The value was “not found”.

B7: d1r11_design_ppi_51_dldesign_0_cycle1_af2pred (protein)
chain: AEVEKKAKEAKKKVEEAKKKMEEAEKAGDAEALRKAAAEANKKAIELASAALAEKDAETAKALAEAAQKLVEIALRANEAMAKLER
Question: Which “binding in a display sort” value does the source give for B7 here?
Answer: The value was “not found”.

B8: d1r8_design_ppi_934_dldesign_0_cycle1_af2pred (protein)
chain: ASPLERAESLREFLHTVADAMAKNVGAEGQKVADAAKAAGDAAVAAARAAGTPEAYEAARDTLRALTADVIKAYMAALS
Question: Which “binding in a display sort” value does the source give for B8 here?
Answer: The value was “not found”.

B9: d1r8_design_ppi_723_dldesign_0_cycle1_af2pred (protein)
chain: EEAQKKIKELGEKAAELAKKNVEEGAEALKEAAKLAAKAQPASAEQILKHGEAVAERAKTLSPEEAATLVRNAGKVFAQL
Question: For B9, which “binding in a display sort” value is on record?
Answer: Its value is “not found”.

B10: d1r8_design_ppi_811_dldesign_0_cycle0_af2pred (protein)
chain: AQEAADQAAFEAAKAGLEKATEAAVGMLEALGEEEAAKEVREFAEKAKKEAEKLTPKEGAELYGKAANEILRRTSQVAAQAVA
Question: For B10, which “binding in a display sort” value is on record?
Answer: The value was “not found”.

B11: d1r8_design_ppi_934_dldesign_0_cycle0_af2pred (protein)
chain: ASALARAESQLAFLNTVADAMATQTGEEGAKIAAEAKAAGDAALAAAKASGTPAAYEAATAQLNALTAQVQRETMARLA
Question: Which “binding in a display sort” value does the source give for B11 here?
Answer: The value was “not found”.

B12: d1r8_design_ppi_742_dldesign_0_cycle1_af2pred (protein)
chain: AAAAAAKAAAAAAAQAALRSLRDLAARAKAAEAAGDPEAAAKYRAAAEQWADIAIASAKQAGTEATVAAEAAALLAA
Question: How did the “binding in a display sort” value turn out when B12 was run?
Answer: The value was “not found”.

B13: d1r8_design_ppi_843_dldesign_0_cycle0_af2pred (protein)
chain: AEEARRAEAAARLEAAVAAGQATLVEVNKAAAATGDAALAEAALALSRAIAEGRRLGREGRYEEGAALVEAATKAAKATLAA
Question: How did the “binding in a display sort” value turn out when B13 was run?
Answer: Its value is “not found”.

B14: d1r11_design_ppi_170_dldesign_0_cycle0_af2pred (protein)
chain: ASPEELTLTARALAFAGGSPEWRPLLQEAIAAYATAEASDPATGAAARAKADAITAELVERYRAAEAAEAAAAA
Question: How did the “binding in a display sort” value turn out when B14 was run?
Answer: The value was “not found”.

B15: d1r8_design_ppi_791_dldesign_0_cycle0_af2pred (protein)
chain: SENEKKLEEVKKKLEEAKKAAEEDPKAGAALAIETIELAKKAAEEAKKNGDEKTAEEANKLAHEAMKLAAKALAKAAA
Question: For B15, which “binding in a display sort” value is on record?
Answer: Its value is “not found”.

B16: d1r8_design_ppi_953_dldesign_0_cycle1_af2pred (protein)
chain: SAAAELALKSLQAALAAAKAAAKAYGPAAAEAHLKNALLLADSYAAATDAAAGAALKAKVEAEAAAAMAAV
Question: With B16 as the binder, how does the “binding in a display sort” value read?
Answer: Its value is “not found”.

B17: d1r8_design_ppi_811_dldesign_0_cycle1_af2pred (protein)
chain: AEEEEAERAREEAKESLLAARDTAVGILTAAGLTDKAKEVEKYAEEALKEAEKLTPEEAAKLYGEAANRILTDTIAAASAAVA
Question: For B17, which “binding in a display sort” value is on record?
Answer: Its value is “not found”.

B18: d1r8_design_ppi_667_dldesign_0_cycle0_af2pred (protein)
chain: SAAAAAALAAARATAVAALTAGTGLAPEEAAALAAAMTDDQIFAIANLNAANPAAGQALAANLAAQVRRELA
Question: How did the “binding in a display sort” value turn out when B18 was run?
Answer: The value was “not found”.

B19: d1r8_design_ppi_870_dldesign_0_cycle1_af2pred (protein)
chain: EAEANQQAMNLLMRAAALQPRDREKAREAVEEGRKVAKDEETKKLLEEAVKALDGDVDEAIAVLLETAKKISERAREAAA
Question: For B19, which “binding in a display sort” value is on record?
Answer: The value was “not found”.

B20: d1r11_design_ppi_189_dldesign_0_cycle1_af2pred (protein)
chain: AAAEKAKLGFQLLNQLQKAQQAVAAGAAAGATAAEFEALAAQAQKAKEEGKQTILADTVQAAADVVIAAARAAAAAAKARAA
Question: For B20, which “binding in a display sort” value is on record?
Answer: The value was “not found”.

B21: d1r8_design_ppi_780_dldesign_0_cycle1_af2pred (protein)
chain: AAATLAALTAAFGRLVELGAEAIRANPALAPEVNKLLGTASKAAIAGIRDPSLAEAALKTIEAQLKKVEELLKKAK
Question: How did the “binding in a display sort” value turn out when B21 was run?
Answer: The value was “not found”.

B22: d1r8_design_ppi_616_dldesign_0_cycle1_af2pred (protein)
chain: DAAREAALKEAKEEFEKAEKEAEEAIKAAKDDPEAQKKLKELRESAKAALENAEKTKADVTTYKGVKALARMLLQTAEGVKKAAEA
Question: B22 was tested. Which “binding in a display sort” value did it give?
Answer: The value was “not found”.

B23: d1r8_design_ppi_923_dldesign_0_cycle0_af2pred (protein)
chain: AAEMAATAAYVSEVAARAQAEDPSLGPEVNRLFALLARAGAAYAADPAAGAAVAAEARAYAEELDKRLEAAL
Question: Which “binding in a display sort” value does the source give for B23 here?
Answer: Its value is “not found”.

B24: d1r8_design_ppi_744_dldesign_0_cycle1_af2pred (protein)
chain: STAEKAVKLVEETAKKGIAEAKADPAKVPAAAKELAKKGKEAAKLIGSTGLAVGIGNLAKTAIAFPEQAPDYFASAAALAKEVAE
Question: With B24 as the binder, how does the “binding in a display sort” value read?
Answer: Its value is “not found”.

B25: d1r8_design_ppi_590_dldesign_0_cycle1_af2pred (protein)
chain: LEEVKKKLKELAELAKSAGKWNPETGKQVVKSLLRVAESEAKRLAGDPEAAEKVKKYGEELAKEAEKEIKEVAAA
Question: Which “binding in a display sort” value does the source give for B25 here?
Answer: Its value is “not found”.

B26: d1r8_design_ppi_716_dldesign_0_cycle1_af2pred (protein)
chain: AVEAALAEARAVLERAKEAAKRLKEVGTPEEQKLAEELVALGETALKQAEADGTLATARGALAAARLALQGLEGLLERALARRAAAA
Question: With B26 as the binder, how does the “binding in a display sort” value read?
Answer: Its value is “not found”.

B27: d1r11_design_ppi_310_dldesign_0_cycle1_af2pred (protein)
chain: EAAAAAALTAKAQALYAKYVAAAKAAQAALAGTEAHKEIAALLAQAEAAADDIGLALALASTAANLAAAKLAAALA
Question: For B27, which “binding in a display sort” value is on record?
Answer: The value was “not found”.

B28: d1r8_design_ppi_832_dldesign_0_cycle0_af2pred (protein)
chain: AAEAAALKAQIEAAIAQMREETRRAAERDVEEGGRVASAATQQITKLVSQLAKVDPAAGAEAMALLTEAMREVQAYLDAERAARA
Question: How did the “binding in a display sort” value turn out when B28 was run?
Answer: Its value is “not found”.

B29: d1r8_design_ppi_735_dldesign_0_cycle1_af2pred (protein)
chain: SEAAEKALKAVEAAIEVVETGTPEEALAATKAAAEVAKKAAEAAGNLGAQIKATADAAVKATAADKAAGLAKLRTLATLLRAYAEA
Question: B29 was tested. Which “binding in a display sort” value did it give?
Answer: Its value is “not found”.

B30: d1r8_design_ppi_824_dldesign_0_cycle1_af2pred (protein)
chain: AEAERRRAEVLALFDEAVAAGSPELARAAAERAAELNPERAEDIRQQGEIAAALMPFSPRAARALMRTVAA
Question: B30 was tested. Which “binding in a display sort” value did it give?
Answer: The value was “not found”.

B31: d1r8_design_ppi_849_dldesign_0_cycle0_af2pred (protein)
chain: DDAAKAAELTALVLEEEAADPVRAGEVGAARARELGLSAAGILAVLDRVVAEAAPSGETVRALMRAAIEAAQA
Question: How did the “binding in a display sort” value turn out when B31 was run?
Answer: The value was “not found”.

B32: d1r8_design_ppi_661_dldesign_0_cycle1_af2pred (protein)
chain: DVVAEARELAARAEEAAERARADPAASQEVVDLFRQAAGYARNALLLAEGTPESQAQAARLLERARRLFEEAERRFRADVAAAA
Question: Which “binding in a display sort” value does the source give for B32 here?
Answer: The value was “not found”.

B33: d1r11_design_ppi_223_dldesign_0_cycle1_af2pred (protein)
chain: AAEAQALAAQAKKLADEAAKEAASPKSGELLGKAIELAMQANTLDPALGGQLSKYIAATAAAAAAKAAAEAAA
Question: For B33, which “binding in a display sort” value is on record?
Answer: Its value is “not found”.

B34: d1r8_design_ppi_889_dldesign_0_cycle1_af2pred (protein)
chain: AMAAAIAAVAASARAAAAIGRADPAAAPGAAAFLDVAAETLAALAKADPAHAAQANAAAAEARATAAELRAAAAA
Question: For B34, which “binding in a display sort” value is on record?
Answer: The value was “not found”.

B35: d1r11_design_ppi_301_dldesign_0_cycle0_af2pred (protein)
chain: SLLEEAKKLAEELKELLKKAKEALADPEKAKELIKKAEEANKKLVELAVEAAKAGDHESAALANRAALEGQRKIAEIKAQLAA
Question: For B35, which “binding in a display sort” value is on record?
Answer: The value was “not found”.

B36: d1r8_design_ppi_616_dldesign_0_cycle0_af2pred (protein)
chain: DAERQAALEEAKKEAERAKKAAEEAIKAAAKDPEAQKKLEEARENLEAALKWAEETNGDVTTWKGVTALARMVLQAAEGIKKKAEA
Question: With B36 as the binder, how does the “binding in a display sort” value read?
Answer: Its value is “not found”.

B37: d1r8_design_ppi_886_dldesign_0_cycle1_af2pred (protein)
chain: AKAAELAAEGKALAEQLAKEGAADGEKGIELLKQGSALVRELEALGAEDPEYAEAAKAAQAALQAAVAAFAAASIAKAAAA
Question: With B37 as the binder, how does the “binding in a display sort” value read?
Answer: The value was “not found”.

B38: d1r8_design_ppi_906_dldesign_0_cycle1_af2pred (protein)
chain: AAEAAERADRGQGTLIAMEAEARLAAIAKAHPEVAALAAAAAERVRAAAPLPAAEVRAVAERELAEVEAALAAA
Question: With B38 as the binder, how does the “binding in a display sort” value read?
Answer: The value was “not found”.
